Experimental findings from PubChem BioAssay (NCI) are described below.

Compounds without any hit were thinned out: in the full panel of roughly 79,000, 15% have a hit. Values without a mark were called inactive. Calls of active or inactive are those of the source. Rule as the data show it: active = growth inhibition above about 70%; inactive = the rest.

Test [1] in a line: NCI Yeast Anticancer Drug Screen. Data for the rad50 strain (AID 155).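 Also: 0% = growth of vehicle-only cultures of the same strain.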 Conditions: S. cerevisiae rad50 strain growth inhibition, active compounds read high. In a few lines: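 Growth of the mutant yeast was measured after compound exposure and referenced to vehicle-treated cultures.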
Test [2] is described as follows: NCI Yeast Anticancer Drug Screen. Data for the mec2-1 strain (AID 157). Conditions: S. cerevisiae mec2-1 strain, active compounds read high. In a few lines: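 Using mec2-1 yeast: add compound, measure growth, express inhibition versus vehicle-treated cultures.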
Test [3] is described as follows: NCI Yeast Anticancer Drug Screen. Data for the sgs1 mgt1 strain (AID 161).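 Also: 0% = growth of cultures given vehicle only.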 To be noted: S. cerevisiae sgs1 mgt1 strain, active compounds read high. In a few lines:
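This yeast growth screen uses a strain with defined DNA-repair lesions; compound-treated growth is compared with vehicle-treated growth.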

Test [4] is described as follows: NCI Yeast Anticancer Drug Screen. Data for the cln2 rad14 strain (AID 165).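 Also: 0% = growth equal to vehicle treated cultures.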 Conditions: S. cerevisiae cln2 rad14 strain, active compounds read high. The gist of the method: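 Yeast strain cln2 rad14, bearing defects in cell cycle control and DNA repair, serves as the test system; values reflect growth inhibition compared with vehicle.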
Test [5] can be described thus: NCI Yeast Anticancer Drug Screen. Data for the bub3 strain (AID 167). Conditions: S. cerevisiae bub3 mutant strain, active compounds read high. In a few lines: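 Whole-cell yeast assay. The mutant strain was incubated with compounds, and growth inhibition was determined by comparison with vehicle-treated cells.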
Test [6] can be described thus: NCI Yeast Anticancer Drug Screen. Data for the mlh1 rad18 strain (AID 175). To be noted: S. cerevisiae mlh1 rad18 strain growth inhibition, active compounds read high. In a few lines: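 Steps: expose repair-defective yeast to compound; measure growth; express inhibition against vehicle-treated controls.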
Setting [7] is: at 5.0 µM (retest, dose inferred, filed as 0.5).
The mark [8] stands for this setting: at 50.0 µM (retest, dose inferred, filed as 5.0).

As for `CC(C)=CN(C)C` (tested in a mixture with another compound), the growth inhibition in test [1] (setting [7]) is -120%; in test [1] (setting [8]), 87% (active); in test [1] (at 50.0 µM), 93.5% (active); in test [2] (setting [7]), -36%; in test [2] (setting [8]) it was 91% (active); in test [2] (at 50.0 µM), 96.7% (active). The growth inhibition is -42% in test [3] (setting [7]); 89% (active) in test [3] (setting [8]); 91.7% (active) in test [3] (at 50.0 µM); -55% in test [4] (setting [7]); 97% (active) in test [4] (setting [8]); 98.4% (active) in test [4] (at 50.0 µM). The growth inhibition was -68% in test [5] (setting [7]); 83% (active) in test [5] (setting [8]); 91.2% (active) in test [5] (at 50.0 µM); -113% in test [6] (setting [7]); 95% (active) in test [6] (setting [8]); 95.8% (active) in test [6] (at 50.0 µM).

For the molecule `Cc1ccc(C(C)C)c(O)c1N/N=C/c1cc(Cl)ccc1O`, the growth inhibition was 2% in test [1] (setting [7]); 55% in test [1] (setting [8]); 73% (active) in test [1] (at 50.0 µM); 3% in test [2] (setting [7]); 25% in test [2] (setting [8]); -0.3% in test [2] (at 50.0 µM). Moreover, the growth inhibition in test [3] (setting [7]) is 1%; in test [3] (setting [8]), 82% (active); in test [3] (at 50.0 µM), 41.9%; in test [4] (setting [7]), 2%; in test [4] (setting [8]), 26%; in test [4] (at 50.0 µM), -4.05%. For the same molecule, the growth inhibition in test [5] (setting [7]) was 1%; in test [5] (setting [8]), 48%; in test [5] (at 50.0 µM) it was 58.1%; in test [6] (setting [7]) it was 2%; in test [6] (setting [8]), 83% (active); in test [6] (at 50.0 µM), 36.8%.

Consider `CC1CCC(C)(C)c2cc([N+](=O)[O-])cc([N+](=O)[O-])c21` (stereo not given), for which the growth inhibition in test [1] (setting [7]) was -1%; in test [1] (setting [8]), 99% (active); in test [1] (at 50.0 µM) it was -6.5%; in test [2] (setting [7]), 0%; in test [2] (setting [8]), 99% (active); in test [2] (at 50.0 µM), -0.75%. Besides, the growth inhibition in test [3] (setting [7]) was -4%; in test [3] (setting [8]), 99% (active); in test [3] (at 50.0 µM), 26.2%; in test [4] (setting [7]), 1%; in test [4] (setting [8]), 99% (active); in test [4] (at 50.0 µM) it was -8.1%. Also, the growth inhibition is 18% in test [5] (setting [7]); 99% (active) in test [5] (setting [8]); 80.2% (active) in test [5] (at 50.0 µM); -1% in test [6] (setting [7]); 99% (active) in test [6] (setting [8]); 17.9% in test [6] (at 50.0 µM).

For the molecule `O=C1OC2(c3ccccc31)c1cc(I)c(O)c(I)c1Oc1c2cc(I)c(O)c1I`, the growth inhibition in test [1] (setting [7]) was 32%; in test [1] (setting [8]), 99% (active); in test [1] (at 50.0 µM), 98.5% (active); in test [2] (setting [7]), 61%; in test [2] (setting [8]) it was 99% (active); in test [2] (at 50.0 µM), 99.3% (active). Moreover, the growth inhibition was 21% in test [3] (setting [7]); 56% in test [3] (setting [8]); 99.6% (active) in test [3] (at 50.0 µM); 15% in test [4] (setting [7]); 98% (active) in test [4] (setting [8]); 98.8% (active) in test [4] (at 50.0 µM). Further, the growth inhibition is 15% in test [5] (setting [7]); 99% (active) in test [5] (setting [8]); 99.2% (active) in test [5] (at 50.0 µM); 62% in test [6] (setting [7]); 99% (active) in test [6] (setting [8]); 98.7% (active) in test [6] (at 50.0 µM).

As for `CS(=O)(=O)c1cc(=O)c2ccccc2s1`, the growth inhibition in test [1] (setting [7]) is 6%; in test [1] (setting [8]), 99% (active); in test [1] (at 50.0 µM) it was 97.2% (active); in test [2] (setting [7]), 23%; in test [2] (setting [8]), 99% (active); in test [2] (at 50.0 µM), 96.6% (active). Moreover, the growth inhibition in test [3] (setting [7]) is 21%; in test [3] (setting [8]), 99% (active); in test [3] (at 50.0 µM) it was 97.5% (active); in test [4] (setting [7]), 10%; in test [4] (setting [8]) it was 99% (active); in test [4] (at 50.0 µM), 84.7% (active). In addition, the growth inhibition in test [5] (setting [7]) was -3%; in test [5] (setting [8]), 100% (active); in test [5] (at 50.0 µM), 31.6%; in test [6] (setting [7]), 17%; in test [6] (setting [8]), 99% (active); in test [6] (at 50.0 µM) it was 97.8% (active).

For the molecule `Cc1occc1C(=S)Nc1ccc(Cl)c(/C=N/OC(C)C)c1`, the growth inhibition in test [1] (setting [7]) is 12%; in test [1] (setting [8]), 83% (active); in test [1] (at 50.0 µM), 77.5% (active); in test [2] (setting [7]) it was 13%; in test [2] (setting [8]), 77% (active); in test [2] (at 50.0 µM) it was 59.2%. Besides, the growth inhibition in test [3] (setting [7]) is 13%; in test [3] (setting [8]), 80% (active); in test [3] (at 50.0 µM), 71.3% (active); in test [4] (setting [7]), 24%; in test [4] (setting [8]) it was 81% (active); in test [4] (at 50.0 µM), 75.6% (active). Moreover, the growth inhibition in test [5] (setting [7]) was 22%; in test [5] (setting [8]) it was 86% (active); in test [5] (at 50.0 µM), 73.5% (active); in test [6] (setting [7]) it was 17%; in test [6] (setting [8]) it was 91% (active); in test [6] (at 50.0 µM), 77.8% (active).

Turning to `CCCN(CCC)C(=S)N/N=C/c1cccc(C)n1`, the growth inhibition was -8% in test [1] (setting [7]); 100% (active) in test [1] (setting [8]); 90.3% (active) in test [1] (at 50.0 µM); -33% in test [2] (setting [7]); 99% (active) in test [2] (setting [8]); 93.2% (active) in test [2] (at 50.0 µM). For the same molecule, the growth inhibition in test [3] (setting [7]) was -40%; in test [3] (setting [8]), 98% (active); in test [3] (at 50.0 µM), 92.8% (active); in test [4] (setting [7]) it was -9%; in test [4] (setting [8]), 100% (active); in test [4] (at 50.0 µM), 93.1% (active). Also, the growth inhibition was -32% in test [5] (setting [7]); 100% (active) in test [5] (setting [8]); 92.5% (active) in test [5] (at 50.0 µM); -8% in test [6] (setting [7]); 99% (active) in test [6] (setting [8]); 89.7% (active) in test [6] (at 50.0 µM).

For the molecule `CCCCCCC(O)(CCCCCC)CCCCCC`, the growth inhibition is -1% in test [1] (setting [7]); -34% in test [1] (setting [8]); 83.3% (active) in test [1] (at 50.0 µM); -3% in test [2] (setting [7]); -34% in test [2] (setting [8]); 32.8% in test [2] (at 50.0 µM). Also, the growth inhibition in test [3] (setting [7]) is -3%; in test [3] (setting [8]), -31%; in test [3] (at 50.0 µM) it was 42.8%; in test [4] (setting [7]), 1%; in test [4] (setting [8]), -41%; in test [4] (at 50.0 µM), 23.9%. Also, the growth inhibition in test [5] (setting [7]) is 0%; in test [5] (setting [8]), -12%; in test [5] (at 50.0 µM), 5.3%; in test [6] (setting [7]) it was 1%; in test [6] (setting [8]), -31%; in test [6] (at 50.0 µM), 44.1%.

For `CCCN(CCC)C(=O)c1nc(N)nc(-c2ccc(OC)cc2)c1-c1ccc(OC)cc1`, the growth inhibition in test [1] (setting [7]) was 9%; in test [1] (setting [8]) it was 9%; in test [1] (at 50.0 µM), -23.6%; in test [2] (setting [7]), -1%; in test [2] (setting [8]), -1%; in test [2] (at 50.0 µM) it was -30.1%. Also, the growth inhibition was -6% in test [3] (setting [7]); -6% in test [3] (setting [8]); 29.4% in test [3] (at 50.0 µM); 0% in test [4] (setting [7]); 0% in test [4] (setting [8]); 2.55% in test [4] (at 50.0 µM). Further, the growth inhibition is -10% in test [5] (setting [7]); -10% in test [5] (setting [8]); -21.4% in test [5] (at 50.0 µM); -9% in test [6] (setting [7]); -9% in test [6] (setting [8]); -42% in test [6] (at 50.0 µM).

`BrC(Br)([P+](c1ccccc1)(c1ccccc1)c1ccccc1)[P+](c1ccccc1)(c1ccccc1)c1ccccc1`: the growth inhibition is 18% in test [1] (setting [7]); 73% (active) in test [1] (setting [8]); 19.1% in test [1] (at 50.0 µM); 9% in test [2] (setting [7]); 41% in test [2] (setting [8]); 23.6% in test [2] (at 50.0 µM). In addition, the growth inhibition in test [3] (setting [7]) was 4%; in test [3] (setting [8]), 61%; in test [3] (at 50.0 µM), 27.5%; in test [4] (setting [7]), 4%; in test [4] (setting [8]) it was 24%; in test [4] (at 50.0 µM), 35.4%. Further, the growth inhibition in test [5] (setting [7]) is 4%; in test [5] (setting [8]) it was 42%; in test [5] (at 50.0 µM), 12.7%; in test [6] (setting [7]) it was 15%; in test [6] (setting [8]), 74% (active); in test [6] (at 50.0 µM) it was 78.2% (active).
